Laboratory results: PubChem BioAssay (NCATS)
Results filed as inconclusive are left out. The source made the active and inactive calls. Unless noted, calls come from the whole dose curve; as a rule, active = well fitted curve in the direction sought with a large enough effect; inconclusive = small, poorly fitted or top-dose-only effect, or another doubt; inactive = no such curve, though single readings can be large; an effect the other way counts as inactive or inconclusive.

Assays:
[1] = Cytotoxicity counterscreen for NFkB agonists and antagonists (AID 624476); note: potency is the fitted concentration of half-maximal effect
[2] = qHTS Assay for Identification of Small Molecule Agonists for NFkB Signaling Pathway. (AID 624478); note: 0% is about no effect
How it was run: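 Compounds were added with 10 pM TNF alpha (EC50 level) to ME-180 NFkB-bla cells in low-serum Opti-MEM and incubated 5 hrs at 37 C. Beta-lactamase FRET read-out used 405 nm excitation and 460 and 530 nm emission.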

[3] = qHTS Assay for Identification of Small Molecule Antagonists for NFkB Signaling Pathway. (AID 624479; calls by dose curve;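 note: pathway stimulated with TNF alpha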; note: potency is the fitted concentration of half-maximal effect)
[4] = Cell Proliferation Assay against the TMD8 Cell Line (AID 651645); conditions: TMD8 DLBCL cell line proliferation/viability; at 46.1 µM (top of the series);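 note: cells exposed to compound for 48 h before reading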
How it was run: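 Cell viability of the ABC DLBCL line TMD8 is measured by CellTiter-Glo luminescence following a 48-hour incubation with compound. Percent activity uses DMSO as 100% and 9.2 uM bortezomib (final) as 0%.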

[5] = Cell Proliferation Assay against the HBL1 Cell Line (AID 651646); conditions: HBL1 DLBCL cells; at 46.1 µM (top of the series);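 note: cells exposed to compound for 48 h before reading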
How it was run: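 After a 48 h incubation of 500 HBL1 cells/well in phenol red-free RPMI plus 5% FBS, relative luciferase units from CellTiter-Glo gave percent activity against DMSO and 9.2 uM bortezomib (final) controls.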

[6] = Cell Proliferation Assay against the TMD8 Cell Line (Caspase readout at 16 hrs) (AID 651712); note: potency is the fitted concentration of half-maximal effect
How it was run: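 16 h, 37 °C, TMD8 (500 cells/well), RPMI/5% FBS no phenol red; Caspase-Glo 3/7, 15 min RT, luminescence; %act: DMSO 0, bortezomib 9.2 uM final 100.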

[7] = Cell Proliferation Assay against the TMD8 Cell Line (Caspase readout at 8 hrs) (AID 651713); note: potency is the fitted concentration of half-maximal effect
How it was run: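 Apoptosis read-out: Caspase-Glo luminescence after 8 h compound exposure of TMD8 lymphoma cells at 37C, 5% CO2. Signals were normalized as percent activity between DMSO and bortezomib (9.2 uM final) controls.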

[8] = qHTS for small molecule inhibitors of Yes1 kinase: Counter Assay (AID 686950);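 note: no kinase present so only ADP-Glo detection of a fixed ADP amount is tested; luminescence from ADP-Glo reporting ADP in a fixed ATP and ADP mixture; 0% = DMSO wells with ATP plus ADP and -100% = ATP-only wells without ADP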
How it was run: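 Measuring interference with ADP-Glo, the assay ran 60 min at room temperature on an ATP/ADP mix lacking enzyme. Values were normalized to ATP-plus-ADP (maximum) and ATP-only (minimum) DMSO controls.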

[9] = target: Tyrosine-protein kinase Yes (Homo sapiens) (UniProt P07947); assay: qHTS for small molecule inhibitors of Yes1 kinase: Primary Screen (AID 686947); note: nearly all actives have a fitted effect of over 60% in size; note: potency is the fitted concentration of half-maximal effect
Chain of Tyrosine-protein kinase Yes (Homo sapiens) (P07947 whole entry, looked up): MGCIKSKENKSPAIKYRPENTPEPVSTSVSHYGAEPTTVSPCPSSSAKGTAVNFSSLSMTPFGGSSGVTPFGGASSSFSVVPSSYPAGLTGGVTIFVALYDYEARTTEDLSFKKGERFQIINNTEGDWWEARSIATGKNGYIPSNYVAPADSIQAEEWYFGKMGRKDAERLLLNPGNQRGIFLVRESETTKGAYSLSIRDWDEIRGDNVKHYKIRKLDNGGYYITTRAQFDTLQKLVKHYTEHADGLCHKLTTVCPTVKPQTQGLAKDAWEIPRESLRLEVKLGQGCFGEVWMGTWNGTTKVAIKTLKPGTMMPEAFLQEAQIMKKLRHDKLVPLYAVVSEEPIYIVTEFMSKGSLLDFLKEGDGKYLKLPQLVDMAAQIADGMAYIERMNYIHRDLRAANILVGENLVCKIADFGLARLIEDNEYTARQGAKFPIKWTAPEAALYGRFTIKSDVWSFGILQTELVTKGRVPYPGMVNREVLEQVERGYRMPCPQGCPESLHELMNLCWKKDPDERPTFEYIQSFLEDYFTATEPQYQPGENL
How it was run: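 ADP-Glo luminescence reports ADP formed by 4 nM Yes1 phosphorylating poly(E4Y) (0.3 mg/mL) with 0.1 mM ATP for 60 min at room temperature, following 20 min compound preincubation; normalised between DMSO wells with and without enzyme.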

## O=C(NCCS(=O)(=O)c1ccc(C(F)(F)F)cn1)c1ccc(Cl)cc1
[1]
  Potency: inactive
[2]
  outcome: inactive
[3]
  Potency: inactive
[4]
  viability (% of control): 96.1%
[5]
  viability, percent of control: 92%
[6]
  Potency: inactive
[7]
  Potency: inactive
[8]
  outcome: inactive

## COc1ccc2c(c1)CC[C@@H](CN(C)CC(=O)O)[C@H]2c1ccccc1
[1]
  Potency: inactive
[2]
  outcome: inactive
[3]
  Potency: inactive
[4]
  viability (% of control): 118%
[5]
  viability, percent of control: 98.5%
[6]
  Potency: inactive
[7]
  Potency: inactive
[8]
  outcome: inactive

## O=C(O)[C@H](Cc1c[nH]c2ccccc12)N1C(=O)c2ccccc2C1=O
[1]
  Potency: inactive
[2]
  outcome: inactive
[3]
  Potency: inactive
[4]
  viability (% of control): 104%
[5]
  viability, percent of control: 130%
[6]
  Potency: inactive
[7]
  Potency: inactive
[9]
  Potency: inactive
[8]
  outcome: inactive

## CCN1CCN(Cc2ccc(-c3cc4c(N[C@H](C)c5ccccc5)ncnc4[nH]3)cc2)CC1
[1]
  Potency: 33.2 µM (active)
[2]
  outcome: inactive
[3]
  Potency: 16.8 µM (active)
[4]
  viability (% of control): 1.56%
[5]
  viability, percent of control: 1.9%
[6]
  Potency: 16.6 µM (active)
[8]
  outcome: inactive

## NC(=O)Nc1cc(-c2cccc(F)c2)sc1C(=O)N[C@H]1CCCNC1
[1]
  Potency: 1.32 µM (active)
[2]
  outcome: inactive
[3]
  Potency: 14.9 µM (active)
[4]
  viability (% of control): 5.07%
[5]
  viability, percent of control: 19.6%
[6]
  Potency: 0.0418 µM (active)
[8]
  outcome: inactive

## Nc1nc(Nc2ccc(S(N)(=O)=O)cc2)nn1C(=O)c1c(F)cccc1F
[1]
  Potency: 9.35 µM (active)
[2]
  outcome: inactive
[3]
  Potency: 0.473 µM (active)
[4]
  viability (% of control): 6.19%
[5]
  viability, percent of control: 49.5%
[6]
  Potency: 5.26 µM (active)
[7]
  Potency: 14.8 µM (active)
[8]
  outcome: inactive

## C#Cc1cccc(Nc2ncnc3cc(OC)c(OCCCCCCC(=O)NO)cc23)c1
[1]
  Potency: 2.64 µM (active)
[2]
  outcome: inactive
[3]
  Potency: 16.8 µM (active)
[4]
  viability (% of control): -0.46%
[5]
  viability, percent of control: 1.91%
[6]
  Potency: 0.148 µM (active)
[8]
  outcome: inactive

## CC(=O)OCCN1C(=O)c2c(C)nc3ccc(S(=O)(=O)N4CCOCC4)cc3c2C1=O
[1]
  Potency: inactive
[2]
  outcome: inactive
[3]
  Potency: inactive
[4]
  viability (% of control): 94.5%
[5]
  viability, percent of control: 105%
[6]
  Potency: inactive
[7]
  Potency: inactive
[8]
  outcome: inactive

## Cc1ccc(-c2ncn(-c3ccc(Nc4nccc(-c5cccc(N6CCOCC6)c5)n4)cc3)n2)cn1
[1]
  Potency: 0.935 µM (active)
[2]
  outcome: inactive
[3]
  Potency: 0.237 µM (active)
[4]
  viability (% of control): 0.9%
[5]
  viability, percent of control: 0.21%
[6]
  Potency: 0.0105 µM (active)
[9]
  Potency: 12.2 µM (active)
[8]
  outcome: inactive

## CC(C)c1ccccc1Cc1cc(C(=O)Nc2ccc(S(=O)(=O)c3ccccc3C(C)(C)C)cc2)c(O)c(O)c1O
[1]
  Potency: 14.8 µM (active)
[2]
  outcome: inactive
[3]
  Potency: 13.3 µM (active)
[4]
  viability (% of control): 9.33%
[5]
  viability, percent of control: 21.6%
[6]
  Potency: 6.62 µM (active)
[8]
  outcome: inactive

## CC(C)[C@H](C(=O)Nc1ccc(C(=O)NO)cc1)c1ccccc1
[1]
  Potency: 18.7 µM (active)
[2]
  outcome: inactive
[3]
  Potency: inactive
[4]
  viability (% of control): 0.267%
[5]
  viability, percent of control: 0.0861%
[6]
  Potency: 0.166 µM (active)
[8]
  outcome: inactive

## CCN1CCN(CC(=O)Nc2ccc(-c3cccc4c(=O)cc(N5CCOCC5)oc34)c3sc4ccccc4c23)CC1
[1]
  Potency: 5.9 µM (active)
[2]
  outcome: inactive
[3]
  Potency: 13.3 µM (active)
[4]
  viability (% of control): 0.621%
[5]
  viability, percent of control: 0.638%
[6]
  Potency: 0.469 µM (active)
[7]
  Potency: 20.9 µM (active)
[8]
  outcome: inactive

## Cc1ccc(C(=O)Nc2cccc(C(F)(F)F)c2)cc1-c1ccc2nc(NCCN3CCOCC3)ncc2c1
[1]
  Potency: 20.9 µM (active)
[2]
  outcome: inactive
[3]
  Potency: 4.73 µM (active)
[4]
  viability (% of control): 0.164%
[5]
  viability, percent of control: 0.88%
[7]
  Potency: 20.9 µM (active)
[8]
  outcome: inactive

## CN(c1ncccc1CNc1nc(Nc2ccc3c(c2)CC(=O)N3)ncc1C(F)(F)F)S(C)(=O)=O
[1]
  Potency: 10.5 µM (active)
[2]
  outcome: inactive
[3]
  Potency: 1.49 µM (active)
[4]
  viability (% of control): -0.0421%
[5]
  viability, percent of control: 40.9%
[7]
  Potency: 8.33 µM (active)
[8]
  outcome: inactive

## O=C(O)c1ccc2cc(-c3ccc(O)c(C45CC6CC(CC(C6)C4)C5)c3)ccc2c1
[1]
  Potency: 0.118 µM (active)
[2]
  outcome: inactive
[3]
  Potency: 14.9 µM (active)
[4]
  viability (% of control): 2.27%
[5]
  viability, percent of control: 1.91%
[9]
  Potency: inactive
[8]
  outcome: inactive

## Nc1nc(-c2nn(Cc3ccccc3F)c3ncccc23)nc(N)c1N1CCOCC1
[1]
  Potency: inactive
[2]
  outcome: inactive
[3]
  Potency: inactive
[6]
  Potency: inactive
[7]
  Potency: inactive
[9]
  Potency: inactive
[8]
  outcome: inactive

## COC(=O)c1ccc2c(C(=Nc3ccc(N(C)C(=O)CN4CCN(C)CC4)cc3)c3ccccc3)c(O)[nH]c2c1
[1]
  Potency: 23.5 µM (active)
[2]
  outcome: inactive
[4]
  viability (% of control): 1.41%
[5]
  viability, percent of control: 2.34%
[6]
  Potency: 0.469 µM (active)
[7]
  Potency: 26.4 µM (active)
[8]
  outcome: inactive

## CC(C)c1ccc(Cn2ccc3c4c(N)nc(NC5CC5)nc4ccc32)cc1
[1]
  Potency: 9.35 µM (active)
[2]
  outcome: inactive
[3]
  Potency: 16.8 µM (active)
[4]
  viability (% of control): 1.25%
[5]
  viability, percent of control: 1.62%
[7]
  Potency: 6.62 µM (active)
[8]
  outcome: inactive

## CC(C)C[C@H](NC(=O)CNC(=O)c1cc(Cl)ccc1Cl)B(O)O
[1]
  Potency: 0.0743 µM (active)
[2]
  outcome: inactive
[3]
  Potency: 0.0084 µM (active)
[4]
  viability (% of control): 4.52%
[5]
  viability, percent of control: 5.36%
[8]
  outcome: inactive
